Assay results: the supplement of paper PMC6607015
Where a name gives a salt, the structure may show the parent alone.

Legend:
Details in all cases: compound concentration in added solution (µM; 5 µl added to 20 µl cells): 10; 18 h
A431 [1] = assay: LBPA endosome anti-LBPA integrated intensity (sum per cell), Z-score; higher = more LBPA staining
In short: (§1)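 Each value is a Z-score normalised in AcuityXpress from per-cell integrated LBPA or filipin intensity, taken over the whole cell or within LBPA endosomes. Duplicate 384-well imaging plates held 5 µl of 10 µM compound solution, onto which 3,500 HeLa MZ or A431 cells in 20 µl were seeded per well. After 18 h the cells were fixed in 4% PFA, stained with 6C4 anti-LBPA antibody, filipin, propidium iodide and CellTracker green, imaged four times per well at 20× and segmented in MetaXpress.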

HeLa MZ [2] = assay: as above
In short: as §1

A431 [3] = assay: whole-cell filipin (free cholesterol) integrated intensity, Z-score; higher = more cholesterol staining
In short: as §1

HeLa MZ [4] = assay: as above
In short: as §1

A431 [5] = assay: filipin (cholesterol) integrated intensity within LBPA endosomes, Z-score; higher = more cholesterol in LBPA endosomes
In short: as §1

HeLa MZ [6] = assay: as above
In short: as §1

Compound | LBPA endosome anti-LBPA integrated intensity (z-score) (A431 [1]) | LBPA endosome anti-LBPA integrated intensity (z-score) (HeLa MZ [2]) | whole-cell filipin (z-score) (A431 [3]) | whole-cell filipin (z-score) (HeLa MZ [4]) | filipin (z-score) (A431 [5]) | filipin (z-score) (HeLa MZ [6])
NC(=O)N/N=C/c1ccc([N+](=O)[O-])o1 [Nitrofural] | -0.562 | -0.605 | -0.633 | -0.478 | -0.506 | -0.689
CN1CCCN(C(c2ccccc2)c2ccc(Cl)cc2)CC1 (stereo unspecified) [Homochlorcyclizine dihydrochloride] | 2.75 | 1.74 | 0.946 | -0.527 | 2.1 | 1.46
NC(=O)c1cccnc1 [Nicotinamide] | -0.398 | -0.64 | -0.512 | -0.013 | -0.419 | -0.499
C[C@]12C[C@H](O)[C@H]3[C@@H](CCC4=CC(=O)CC[C@@]43C)[C@@H]1CC[C@@H]2C(=O)CO [Corticosterone] | -0.334 | 0.522 | -0.492 | -0.633 | -0.326 | -0.407
CC(C)NCC(O)c1cc(O)cc(O)c1 (stereo unspecified) [Metaproterenol sulfate, orciprenaline sulfate] | -0.366 | -0.417 | -0.271 | -0.375 | -0.531 | -0.465
CC(=O)OCC(=O)[C@@]12N=C(C)O[C@@H]1C[C@H]1[C@@H]3CCC4=CC(=O)C=C[C@]4(C)[C@H]3[C@@H](O)C[C@@]12C [Deflazacort] | -0.192 | 0.385 | 0.137 | 0.444 | -0.208 | -0.207
CC(Cc1cccc(C(F)(F)F)c1)NCCOC(=O)c1ccccc1 (stereo unspecified) [Benfluorex hydrochloride] | -0.077 | -0.59 | -0.118 | 0.0685 | -0.352 | -0.573
CN(C)CCC(c1ccc(Cl)cc1)c1ccccn1 (stereo unspecified) [Chlorpheniramine maleate] | -0.653 | 0.363 | -0.45 | -0.192 | -0.443 | 0.105
CC(C(=O)O)c1cccc(C(=O)c2ccccc2)c1 (stereo unspecified) [Ketoprofen] | -0.482 | -0.219 | -0.803 | -0.835 | -0.552 | -0.545
CC[C@H]1OC(=O)[C@H](C)[C@@H](O[C@H]2C[C@@](C)(OC)[C@@H](O)[C@H](C)O2)[C@H](C)[C@@H](O[C@@H]2O[C@H](C)C[C@H](N(C)C)[C@H]2O)[C@](C)(O)C[C@@H](C)/C(=N\OCOCCOC)[C@H](C)[C@@H](O)[C@]1(C)O [Roxithromycin] | -0.396 | 0.565 | 0.114 | 0.214 | -0.261 | 0.0396
CC(C)(S)[C@@H](N)C(=O)O [Penicillamine] | -0.535 | -0.589 | -0.551 | -0.607 | -0.469 | -0.553
Cc1cc(NC(=O)C2=C(O)c3ccccc3S(=O)(=O)N2C)no1 [Isoxicam] | -0.656 | -1.14 | -0.786 | -0.746 | -0.604 | -0.633
Cc1ccc(C)c(OCCCC(C)(C)C(=O)O)c1 [Gemfibrozil] | -0.639 | -0.782 | -0.695 | -0.706 | -0.635 | -0.699
CC(=O)OCC(=O)[C@@]1(O)CC[C@H]2[C@@H]3CCC4=CC(=O)CC[C@]4(C)[C@H]3[C@@H](O)C[C@@]21C [Cortisol acetate] | -0.325 | -0.845 | -0.384 | -0.119 | -0.306 | -0.404
CCN(CC)CCNC(=O)c1cc(Br)c(N)cc1OC [Bromopride] | -0.305 | 0.899 | -0.269 | 0.199 | -0.333 | 0.158
c1ccc2c(CC3=NCCN3)cccc2c1 [Naphazoline hydrochloride] | -0.505 | 0.993 | -0.75 | 0.085 | -0.523 | 0.0798
NC(=O)c1cc[n+](CC2=C(C(=O)[O-])N3C(=O)[C@@H](NC(=O)[C@@H](c4ccccc4)S(=O)(=O)O)[C@H]3SC2)cc1 [Cefsulodin sodium salt] | -0.471 | -0.634 | -0.331 | -0.0382 | -0.357 | -0.398
CC(C)(C)C(=O)OCOC(=O)[C@@H]1N2C(=O)[C@@H](NC(=O)[C@H](N)c3ccccc3)[C@H]2SC1(C)C [Pivampicillin] | -0.161 | 0.0846 | 0.0929 | -0.0816 | -0.266 | -0.41
CO[C@@]1(NC(=O)C(C(=O)O)c2ccc(O)cc2)C(=O)N2C(C(=O)O)=C(CSc3nnnn3C)CO[C@@H]21 (stereo partly specified) [Moxalactam disodium salt] | -0.477 | 0.127 | -0.129 | 0.413 | -0.413 | -0.25
Clc1ccc2nsnc2c1NC1=NCCN1 [Tizanidine HCl] | -0.331 | 0.552 | -0.333 | -0.51 | -0.548 | -0.219
CC[C@]12CCCN3CCc4c(n(c5ccccc45)[C@@](O)(C(=O)OC)C1)[C@@H]32 [Vincamine] | -0.234 | 0.384 | -0.552 | -1.23 | -0.453 | -0.216
CCCCNc1ccc(C(=O)OCCOCCOCCOCCOCCOCCOCCOCCOCCOC)cc1 [Benzonatate] | -0.445 | -0.231 | -0.686 | -0.896 | -0.427 | -0.476
O=C1C(O)=C([C@H]2CC[C@H](c3ccc(Cl)cc3)CC2)C(=O)c2ccccc21 [Atovaquone] | -0.63 | -0.824 | -0.408 | -0.361 | -0.555 | -0.654

Compound | LBPA endosome anti-LBPA integrated intensity (z-score) (A431 [1]) | LBPA endosome anti-LBPA integrated intensity (z-score) (HeLa MZ [2]) | whole-cell filipin (z-score) (A431 [3]) | whole-cell filipin (z-score) (HeLa MZ [4]) | filipin (z-score) (A431 [5]) | filipin (z-score) (HeLa MZ [6])
NCCc1ccc(O)c(O)c1 [Dopamine hydrochloride] | -0.272 | 0.0633 | 0.184 | -0.446 | -0.377 | -0.485
Cc1cc(=O)n(-c2ccccc2)n1C [Antipyrine] | -0.333 | -0.475 | -0.316 | -0.0627 | -0.425 | -0.342
CO[C@@H]1[C@@H](O[C@@H]2O[C@H](C)[C@@H](O[C@H]3C[C@@](C)(O)[C@@H](OC(=O)CC(C)C)[C@H](C)O3)[C@H](N(C)C)[C@H]2O)[C@@H](CC=O)C[C@@H](C)[C@@H](O)/C=C/C=C/C[C@@H](C)OC(=O)C[C@H]1OC(C)=O [Josamycin] | 0.115 | -0.222 | -0.459 | -0.645 | -0.106 | -0.348
O=C(O)CCCC[C@@H]1SC[C@@H]2NC(=O)N[C@@H]21 [Biotin] | -0.478 | -0.782 | -0.69 | -0.491 | -0.471 | -0.52
CN(CCCCCCCCCCN(C)C(=O)Oc1cccc([N+](C)(C)C)c1)C(=O)Oc1cccc([N+](C)(C)C)c1 [Demecarium bromide] | -0.223 | -0.152 | -0.139 | -0.617 | -0.179 | -0.595
CC(C)(Oc1ccc(Cl)cc1)C(=O)O [Clofibric acid] | -0.512 | -0.676 | -0.43 | -0.52 | -0.514 | -0.568
OC(c1cc(C(F)(F)F)nc2c(C(F)(F)F)cccc12)C1CCCCN1 (stereo unspecified) [Mefloquine hydrochloride] | 2 | -0.429 | 0.872 | -0.477 | 1.56 | 1.56
CN(C)CCOc1ccc(/C(=C(/CCCl)c2ccccc2)c2ccccc2)cc1 [Toremifene] | 2.64 | 0.267 | 2.3 | 1.93 | 2.35 | 3.94
CCC1(c2ccccc2)C(=O)NCNC1=O [Primidone] | -0.559 | -0.0866 | -0.586 | -0.472 | -0.509 | -0.574
O=C(O)/C=C/c1ccc(Cn2ccnc2)cc1 [Ozagrel hydrochloride] | -0.373 | 0.0325 | 0.164 | 0.704 | -0.284 | -0.0855
C[C@H](CCC(=O)O)[C@H]1CC[C@H]2[C@@H]3CC[C@@H]4C[C@H](O)CC[C@]4(C)[C@H]3CC[C@]12C [Lithocholic acid] | -0.507 | -0.5 | -0.232 | 0.929 | -0.446 | -0.289
N[C@@H](C(=O)N[C@@H]1C(=O)N2C(C(=O)O)=C(Cl)CC[C@H]12)c1ccccc1 [Loracarbef] | -0.535 | -0.139 | -0.847 | -0.304 | -0.553 | -0.73
O=C(CCCN1CCC(O)(c2ccc(Cl)cc2)CC1)c1ccc(F)cc1 [Haloperidol] | 2.66 | 2.75 | 1.61 | 0.834 | 2.42 | 2.21
Cc1cc(C(C)(C)C)cc(C)c1CC1=NCCN1 [Xylometazoline hydrochloride] | -0.127 | 0.671 | 0.316 | 0.463 | 0.0924 | 0.303
CC1CC(OC(=O)c2ccccc2O)CC(C)(C)C1 (stereo unspecified) [Homosalate] | -0.265 | -0.48 | -0.0483 | 0.0325 | -0.434 | -0.566
CCOC(=O)C1=C(COCCN)NC(C)=C(C(=O)OC)C1c1ccccc1Cl (stereo unspecified) [Amlodipine] | 1.97 | 0.223 | 0.774 | 0.736 | 2.32 | 1.8
NC12CC3CC(CC(C3)C1)C2 [Adamantamine fumarate] | -0.644 | -1.51 | -0.89 | -0.605 | -0.499 | -0.616
COc1ccccc1OCC(O)CN1CCN(CC(=O)Nc2c(C)cccc2C)CC1 (stereo unspecified) [Ranolazine] | -0.238 | 1.53 | -0.112 | -0.533 | -0.352 | -0.221
CCC(Cc1c(I)cc(I)c(N)c1I)C(=O)O (stereo unspecified) [Iopanoic acid] | -0.521 | -0.571 | -0.348 | -0.587 | -0.484 | -0.466
CN(Cc1cnc2nc(N)nc(N)c2n1)c1ccc(C(=O)N[C@@H](CCC(=O)O)C(=O)O)cc1 (racemic) [Amethopterin (R,S)] | -0.376 | 2.61 | 0.379 | 2.03 | -0.749 | -0.934
Clc1ccccc1C(c1ccccc1)(c1ccccc1)n1ccnc1 [Clotrimazole] | -0.44 | 0.655 | -0.0982 | 0.216 | -0.276 | -0.063
CCCN(CCC)S(=O)(=O)c1ccc(C(=O)O)cc1 [Probenecid] | -0.546 | -0.569 | -0.756 | -0.679 | -0.526 | -0.61
C=CCc1ccccc1OCC(O)CNC(C)C (stereo unspecified) [Alprenolol hydrochloride] | -0.146 | -0.138 | 0.0188 | 0.141 | -0.22 | -0.133
